From PubChem BioAssay
Shown are actives, neighbours in structure and some others; about 3.5% of the full set was active somewhere.
GPR151 ag – activates the human receptor GPR151 | Q8TDV0 | PathHunter beta-arrestin GPR151 cells, luminescence | activation, % at 11.2 µM | actives 1% (n = 650,000); in the data active = activation above about 4.9%;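 also: 0% = median of compound wells and 100% = cells with positive control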
FBW7 act – human FBW7 E3 ligase activation, primary screen; AlphaScreen FBW7–phospho-cyclin E peptide binding, activator screen; normalized activity (activation), % at 26.1 µM; actives 0.13% (n = 650,000); Q969H0; in the data active = normalized activity above about 1.9%;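 also: purified mutant Fbw7 with reduced substrate affinity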
MITF primary – human MITF inhibition, primary screen; O75030; AlphaScreen MITF homodimerization, bead proximity signal; inhibition, % at 2.6 µM; actives 0.91% (n = 650,000); AID 1259374; in the data active = inhibition above about 50%;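 also: 0% = vehicle wells with protein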
Target sequence (O75030 whole entry, looked up): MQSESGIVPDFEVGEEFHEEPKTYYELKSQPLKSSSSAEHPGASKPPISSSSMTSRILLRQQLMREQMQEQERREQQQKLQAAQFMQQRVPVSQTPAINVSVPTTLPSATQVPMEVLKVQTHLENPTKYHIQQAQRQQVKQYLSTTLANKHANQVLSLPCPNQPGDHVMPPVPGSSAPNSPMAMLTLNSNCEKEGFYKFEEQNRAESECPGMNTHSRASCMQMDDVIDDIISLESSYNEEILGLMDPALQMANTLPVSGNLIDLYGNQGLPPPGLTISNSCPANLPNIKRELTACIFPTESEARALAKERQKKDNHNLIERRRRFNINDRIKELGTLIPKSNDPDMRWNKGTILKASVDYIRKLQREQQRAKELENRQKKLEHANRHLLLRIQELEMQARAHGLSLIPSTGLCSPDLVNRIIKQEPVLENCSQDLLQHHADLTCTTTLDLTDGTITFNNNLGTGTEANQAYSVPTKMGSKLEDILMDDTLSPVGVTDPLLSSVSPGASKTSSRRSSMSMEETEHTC
TEAD-YAP block – TEAD-YAP interaction inhibition; actives 1.4% (n = 640,000); AID 1259422; inhibition, % at 9.12 µM; HEK-TIYL cells, TEAD-Gal4/YAP UAS-luciferase luminescence; in the data active = inhibition above about 32%;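 also: 0% = median of test compound wells and 100% = reference inhibitor wells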
GPR151 conf act – confirmation of human GPR151 activators; shares compounds with GPR151 ag; GPR151 PathHunter beta-arrestin cells, luminescence, 90 min; % of EA-reagent control over plate median; activation, % at 11.2 µM; 6,700 tested, under 10 active;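 active = mean percent activation across replicates above the confirmation screen cutoff of 4.91%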
GPR119 ag – counter-screen for GPR151 activators: effect on human GPR119; actives 0.3% (n = 6,700); shares compounds with GPR151 ag; activation, % at 11.2 µM; GPR119 PathHunter beta-arrestin cells, luminescence, 90 min; 0 = compound-well median, 100 = enzyme-acceptor control;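 active = mean percent activation in the counterscreen above 29.09%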;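 also: counterscreen on off-target GPR119 to flag nonselective hits from the GPR151 activator screen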
Numbers without * were called inactive; / = no result shown; ! = a repeat was not active.

SMILES	GPR151 ag	FBW7 act	MITF primary	TEAD-YAP block	GPR151 conf act	GPR119 ag
O=C(CCc1ccccc1)N/N=C/c1ccccc1O	5.9*	0	-7	-3	-1	-7
COc1cc(C(C)=O)ccc1OCC(O)CN1CCC(C)CC1 (stereo not drawn)	1	0	0	1	/	/
COc1ccc(Br)cc1CNC1CCCC1	-1	0	31	-10	/	/
CC(C)N(CCNC(=O)c1ccc2nc(Nc3ncccn3)sc2c1)C(C)C	2	0	-4	-18	/	/
O=C(c1ccc(S(=O)(=O)c2ccc(Br)cc2)c([N+](=O)[O-])c1)N1CCN(c2ccc(F)cc2)CC1	1	0	-12	11	/	/
COC(=O)c1ccccc1NC(=O)Nc1ccc(Br)cc1Cl	5.9*	0	-8	9	0	9
O=C(c1ccccc1)c1ccc(C(=O)N2CCCCC2)o1	6.7*	0	-6	-57	-1	-7
Cc1nc2ccc(Br)cn2c1C(=O)NC1CC1	-1	0	9	13	/	/
CC(=NCCCn1cnc2c1c(=O)n(C)c(=O)n2C)N(C)C	6.4*	0	14	-2	0	1
CSc1ccc(CN2CCN(C(=O)c3ccc(-c4ccccc4)cc3)CC2)cc1	0	0	1	7	/	/
CC(C)c1ccc(NC(=O)c2cc(S(=O)(=O)NCCc3ccccc3)ccc2F)cc1	5.8*	0	4	13	-1	-12
COC(=O)c1ccc2c(c1)C1C=CCC1C(c1ccc(F)cc1)N2 (stereo not drawn)	4	-1	-2	-2	/	/
CCCCN(CCCC)c1nc(C)cc(=O)[nH]1	5.1*!	0	-5	5	0	-1
Cc1[nH]c2ccccc2c(=O)c1Br	5.6*	0	11	7	0	7
O=C(c1cc(-c2ccco2)on1)N1CCCC1	-1	0	12	-46	/	/
O=C(Cc1cccs1)Nc1nnc(-c2cccc([N+](=O)[O-])c2)s1	-1	0	2	-13	/	/
COc1cccc(C2NC(=O)NC(C)=C2C(=O)OCCc2ccccc2)c1OC (stereo not drawn)	2	0	-10	4	/	/
Cc1ccccc1C(=O)NNC(=O)COc1ccc(Br)cc1	1	0	3	2	/	/
CCCN(CCC)C(=O)Cc1ccc(Br)cc1	8.4*	1	24	-1	0	5
CCOC(=O)CC1C(=O)NCCN1Cc1ccoc1 (stereo not drawn)	-1	0	-2	2	/	/
CCOc1ccc(C(=O)Nc2nc3ccccc3s2)cc1Br	-1	0	-3	-70	/	/
CN(Cc1ccsc1)C(=O)c1cc(COc2ccc(F)cc2Cl)on1	1	0	-7	-4	/	/
COC(=O)c1ccc(CN(c2ccccn2)S(=O)(=O)c2ccccc2)cc1	7.3*	0	28	13	0	4
COc1ccc(CN2CCN(Cc3cccs3)C(CCO)C2)c(O)c1 (stereo not drawn)	5.1*	0	-5	-14	0	-8
COc1ccc(CNc2ccc3ncc(-c4ccc(OC)cc4)n3n2)cc1	5.5*	0	-14	22	0	-2
Cn1c(=O)n(C)c2cc(NC(=O)Nc3cccc(Cl)c3)ccc21	3	0	5	7	/	/
O=C(NC(c1ccc(Cl)cc1)c1ccc2cccnc2c1O)C1CCCCC1 (stereo not drawn)	-1	1	12	14	/	/
O=C(c1cc(Cl)ccc1[N+](=O)[O-])N1CCN(c2ncccn2)CC1	8.3*	0	10	3	1	-4
N#C/C(=C\Nc1ccccc1F)c1nc(-c2cc3cc([N+](=O)[O-])ccc3oc2=O)cs1	11*	0	2	0	0	10
COc1ccc(NC(=O)CC2C(=O)N(c3ccc(Cl)cc3)C(=S)N2CCCN2CCOCC2)cc1 (stereo not drawn)	5.0*	0	11	1	0	19
